# Reference: PubChem BioAssay (NCI)
# About 83,000 compounds went through this panel and 20% of them were active in at least one assay; those are over-represented in the sample as a whole.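 Plates (96-well) were seeded with cells, treated with compound at one concentration, and incubated for 48 hours before percent growth was determined.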 A number with no mark means an inactive call. Active and inactive are the calls of the source. Rule for the calls: active = growth percent below 10; inactive = the rest.
# Tested on: T-47D breast
# Assay: NCI-60 one-dose screen, 48 h (100 = growth as untreated, 0 = no growth, -100 = all killed)
# Conditions: 10 µM unless noted
row,SMILES,growth
1,COc1cc(Br)c(OC)cc1Br,82%
2,O=C(Nc1ccc(I)cc1)c1cc([N+](=O)[O-])ccc1O,29.9%
3,COC(=O)CCCCCCN=Cc1c(O)c(O)c(C(C)C)c2cc(C)c(-c3c(C)cc4c(C(C)C)c(O)c(O)c(C=NCCCCCCC(=O)OC)c4c3O)c(O)c12,20.6%
4,C=CCn1c(C)nc2ccc(Nc3nc(Nc4ccc(F)cc4)nc4ccccc34)cc21,35%
5,Clc1ccc2c(c1)NC1(CCSc3ccccc31)n1nccc1-2 (stereo unspecified),101%
6,c1cc(-c2ccc3c(c2)OCO3)n2nccc2n1,88.2%
7,COc1ccc(-c2nnc(COc3ccc(NS(=O)(=O)c4ccc(OC)cc4)cc3F)o2)cc1,31.6%
8,CCNC(=O)CCCCC(=O)c1c(C)[nH]c(/C=C2\N=C(c3ccc[nH]3)C=C2OC)c1C,-46.3% (active)
9,CC[C@H](C)[C@H]1NC(=O)[C@@H](N[C@](C)(O)[C@@H](N)CC(C)C)[C@@H](C)OC(=O)[C@H](Cc2ccc(OC)cc2)N(C)C(=O)[C@@H]2CCCN2C(=O)[C@H](CC(C)C)NC(=O)[C@@H](C)C(=O)[C@H](C(C)C)OC(=O)C[C@@H]1O,-15.4% (active)
10,O=C(CNC(=O)c1cccc2ccccc12)Nc1ccccc1Oc1ccccc1,12.1%
11,Clc1nc(-c2cccnc2)nc2sc3c(c12)CCCCCC3,95.4%
12,O=C(C[N+](=O)[O-])c1ccc(Cl)cc1,113%
13,COc1cc2nc(Cl)nc(NCCO)c2cc1OC,101%
14,Cc1ccc2nc(SCn3nnc4ccccc4c3=O)[nH]c2c1,97%
15,C=CCOc1cccc(/C=C/C(=O)c2sc(Nc3cccnc3)nc2C)c1,61.3%
16,O=C(Nc1cccc(C(F)(F)F)c1)Nc1ccc(OCc2nnc(-c3ccccc3)o2)c(F)c1,21.1%
17,COC(=O)c1ccc(C)cc1,91.4%
18,COc1ccc(-c2nc(-c3nc4ccc(F)cc4[nH]3)cc3c2[nH]c2ccccc23)cc1,40.8%
19,CCCC1OC(c2ccc(C(C)C)cc2)OCC1CC (stereo unspecified),85.7%

row,SMILES,growth
1,COc1cc(C2C=C(C)N=C3SC=CN32)cc(OC)c1OC (stereo unspecified),98.8%
2,CCCCCCCN(CCCCCCC)C(=N)c1ccc(OC)c2ccccc12,-72.9% (active)
3,O=[N+]([O-])c1cccc(-c2cc(-c3cc(Br)ccc3O)[nH]n2)c1,21.1%
4,COc1ccc(/C=C2\CCCC3=C2NC(C)=NC3c2ccc(OC)c(OC)c2)cc1OC (stereo unspecified),11.2%
5,COc1cc(Cn2c(-c3nonc3N)nc3ccccc32)ccc1C,37.2%
6,CCn1c(=O)c2c(=O)c3c4c(oc3oc2c2ccccc21)C(=O)c1ccccc1C4=O,-9.96% (active)
7,COc1ccc(OC)c(NC(=O)c2cc(S(=O)(=O)N3CCc4ccccc43)ccc2OC)c1,93.4%
8,Clc1cccc(Cl)c1Cn1c(-c2cncs2)nc2ccccc21,64.5%
9,O=C(Nc1cccc(Cl)c1)c1cc([N+](=O)[O-])ccc1O,41.9%
10,O=C(O)c1ccc(-n2c(=O)c3ccccc3c3ccccc3c2=O)cc1,92.8%
11,CC/C=C\C/C=C\C[C@H]1C/C=C2/C(=O)C=C[C@H]2C/C=C\CCC(=O)O1,12.9%
12,Cn1c(C(N)=O)cc2c1-c1nc(NC3CCCCC3)ncc1CCC2,105%
13,CCOP(=O)(CCN1CCN(CCCCCOc2cc3c(cc2OC)C(=O)N2CCC[C@H]2C=N3)CC1)OCC,46%
14,O=C(NCCCN1CCN(CCCNC(=O)C2CCCCC2)CC1)C1CCCCC1,90%
15,COC(=O)c1cc(-c2cccs2)c(C#N)c(N)c1C#N,69.1%
16,COc1cc(NC(=O)CCl)ccc(=O)c1,67.1%
17,C[C@]12CC[C@@H]3c4cc(O)c(O)cc4CC[C@H]3[C@@H]1CC[C@@H]2O,30.4%
18,c1ccc([P+](CCC[P+](c2ccccc2)(c2ccccc2)c2ccccc2)(c2ccccc2)c2ccccc2)cc1,45.2%
19,CC(=O)c1cc(C(=O)c2ccc3c(c2)Sc2ccccc2N3)c2cc(C)ccn12,61.7%

# Tested on: BT-549 breast
# Assay: as above
# Conditions: 10 µM unless noted
row,SMILES,growth
1,COc1cc(Br)c(OC)cc1Br,97.7%
2,O=C(Nc1ccc(I)cc1)c1cc([N+](=O)[O-])ccc1O,34.3%
3,COC(=O)CCCCCCN=Cc1c(O)c(O)c(C(C)C)c2cc(C)c(-c3c(C)cc4c(C(C)C)c(O)c(O)c(C=NCCCCCCC(=O)OC)c4c3O)c(O)c12,38.6%
4,C=CCn1c(C)nc2ccc(Nc3nc(Nc4ccc(F)cc4)nc4ccccc34)cc21,59.2%
5,Clc1ccc2c(c1)NC1(CCSc3ccccc31)n1nccc1-2 (stereo unspecified),97.4%
6,c1cc(-c2ccc3c(c2)OCO3)n2nccc2n1,101%
7,COc1ccc(-c2nnc(COc3ccc(NS(=O)(=O)c4ccc(OC)cc4)cc3F)o2)cc1,84.7%
8,CCNC(=O)CCCCC(=O)c1c(C)[nH]c(/C=C2\N=C(c3ccc[nH]3)C=C2OC)c1C,-36.1% (active)
9,CC[C@H](C)[C@H]1NC(=O)[C@@H](N[C@](C)(O)[C@@H](N)CC(C)C)[C@@H](C)OC(=O)[C@H](Cc2ccc(OC)cc2)N(C)C(=O)[C@@H]2CCCN2C(=O)[C@H](CC(C)C)NC(=O)[C@@H](C)C(=O)[C@H](C(C)C)OC(=O)C[C@@H]1O,-45.9% (active)
10,O=C(CNC(=O)c1cccc2ccccc12)Nc1ccccc1Oc1ccccc1,-0.557% (active)
11,Clc1nc(-c2cccnc2)nc2sc3c(c12)CCCCCC3,99.8%
12,O=C(C[N+](=O)[O-])c1ccc(Cl)cc1,102%
13,COc1cc2nc(Cl)nc(NCCO)c2cc1OC,112%
14,Cc1ccc2nc(SCn3nnc4ccccc4c3=O)[nH]c2c1,105%
15,C=CCOc1cccc(/C=C/C(=O)c2sc(Nc3cccnc3)nc2C)c1,44%
16,O=C(Nc1cccc(C(F)(F)F)c1)Nc1ccc(OCc2nnc(-c3ccccc3)o2)c(F)c1,29.6%
17,COC(=O)c1ccc(C)cc1,120%
18,COc1ccc(-c2nc(-c3nc4ccc(F)cc4[nH]3)cc3c2[nH]c2ccccc23)cc1,41.8%
19,CCCC1OC(c2ccc(C(C)C)cc2)OCC1CC (stereo unspecified),102%

row,SMILES,growth
1,COc1cc(C2C=C(C)N=C3SC=CN32)cc(OC)c1OC (stereo unspecified),106%
2,CCCCCCCN(CCCCCCC)C(=N)c1ccc(OC)c2ccccc12,-7.55% (active)
3,O=[N+]([O-])c1cccc(-c2cc(-c3cc(Br)ccc3O)[nH]n2)c1,24.1%
4,COc1ccc(/C=C2\CCCC3=C2NC(C)=NC3c2ccc(OC)c(OC)c2)cc1OC (stereo unspecified),-16.1% (active)
5,COc1cc(Cn2c(-c3nonc3N)nc3ccccc32)ccc1C,66.9%
6,CCn1c(=O)c2c(=O)c3c4c(oc3oc2c2ccccc21)C(=O)c1ccccc1C4=O,85.1%
7,COc1ccc(OC)c(NC(=O)c2cc(S(=O)(=O)N3CCc4ccccc43)ccc2OC)c1,104%
8,Clc1cccc(Cl)c1Cn1c(-c2cncs2)nc2ccccc21,85.1%
9,O=C(Nc1cccc(Cl)c1)c1cc([N+](=O)[O-])ccc1O,66.5%
10,O=C(O)c1ccc(-n2c(=O)c3ccccc3c3ccccc3c2=O)cc1,107%
11,CC/C=C\C/C=C\C[C@H]1C/C=C2/C(=O)C=C[C@H]2C/C=C\CCC(=O)O1,-7.41% (active)
12,Cn1c(C(N)=O)cc2c1-c1nc(NC3CCCCC3)ncc1CCC2,80.7%
13,CCOP(=O)(CCN1CCN(CCCCCOc2cc3c(cc2OC)C(=O)N2CCC[C@H]2C=N3)CC1)OCC,52.5%
14,O=C(NCCCN1CCN(CCCNC(=O)C2CCCCC2)CC1)C1CCCCC1,96.4%
15,COC(=O)c1cc(-c2cccs2)c(C#N)c(N)c1C#N,107%
16,COc1cc(NC(=O)CCl)ccc(=O)c1,58.9%
17,C[C@]12CC[C@@H]3c4cc(O)c(O)cc4CC[C@H]3[C@@H]1CC[C@@H]2O,37.7%
18,c1ccc([P+](CCC[P+](c2ccccc2)(c2ccccc2)c2ccccc2)(c2ccccc2)c2ccccc2)cc1,75.9%
19,CC(=O)c1cc(C(=O)c2ccc3c(c2)Sc2ccccc2N3)c2cc(C)ccn12,-13.9% (active)
